14 molecules from PubChem BioAssay can be followed below.

The target in assay [1] is Cell division control protein 42 homolog (Homo sapiens) (UniProt P60953). The experiment in a line: activated mutant Cdc42 GTP-binding inhibitors, dose response, biochemical, multiplex bead flow cytometry, Bodipy-FL-GTP (AID 1333;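 active = fitted half-maximal concentration within the tested dose range, moderate curve steepness, a statistically real signal drop, and little compound fluorescence or tag-binding interference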).
Assay [2] shares this target. Briefly: wildtype Cdc42 GTP-binding inhibitors, dose response, biochemical, multiplex bead flow cytometry, Bodipy-FL-GTP (AID 1334;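 active = fitted half-maximal concentration within the tested range, moderate curve steepness, significant signal drop, and little compound fluorescence or bead-linkage interference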). The following applies: bead-based flow cytometry, Bodipy-FL-GTP binding to GST-Cdc42; at 100 µM (top of the series) unless noted. (In general: Flow cytometry measures light scatter and fluorescence of single cells or particles in a stream.)

Assay [3] concerns the target GTPase HRas (Homo sapiens) (UniProt P01112). Briefly: inhibitors of GTP binding to wildtype Ras, dose response, biochemical, multiplex bead flow cytometry (AID 1335). The following applies: bead-based flow cytometry, Bodipy-GTP binding to GST-Ras; at 100 µM (top of the series) unless noted.
Assay [4] deals with Ras-related protein Rab-7a (dog), GTP binding. Briefly: Rab7 GTP binding inhibitors, potency, dose response, biochemical, wildtype, multiplex bead flow cytometry (AID 1336; call rule not given here).
Assay [5] has as its target Ras-related C3 botulinum toxin substrate 1 (Homo sapiens) (UniProt P63000). Briefly: wildtype Rac1 GTP binding inhibitors, dose response, biochemical, multiplex bead flow cytometry (AID 1340;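 active = dose curve with midpoint inside tested range, moderate steepness, plateau gap beyond fit error, low compound glow and bead-link interference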). The note with it: GST-Rac1 beads, Bodipy-FL-GTP binding; at 100 µM (top of the series) unless noted.
Assay [6] addresses GTPase HRas (Homo sapiens) (UniProt P01112). Briefly: activated Ras mutant GTP binding inhibitors, dose response, biochemical, multiplex bead flow cytometry (AID 1341;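 active = dose-response curve with midpoint inside the tested range, moderate steepness, significant amplitude and little compound fluorescence or bead-attachment interference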;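 note: GST-tagged constitutively activated Ras mutant immobilized on beads and multiplexed with other GTPases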).

For part of these data: Potency and affinity values are given separately. Activity calls are given as the source filed them.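 Rule for the calls, unless noted: active = fitted half-maximal concentration within 10 nM to 100 µM, steepness 0.5 to 2, significant signal drop, low assay interference; inactive = the rest.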

GTPase HRas (Homo sapiens), sequence (P01112 whole entry, looked up): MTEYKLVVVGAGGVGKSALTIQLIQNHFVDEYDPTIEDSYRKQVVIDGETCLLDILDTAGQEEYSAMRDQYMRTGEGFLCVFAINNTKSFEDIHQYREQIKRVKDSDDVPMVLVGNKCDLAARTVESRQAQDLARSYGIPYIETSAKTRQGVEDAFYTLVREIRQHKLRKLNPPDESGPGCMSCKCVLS
Cell division control protein 42 homolog (Homo sapiens), sequence (P60953 whole entry, looked up): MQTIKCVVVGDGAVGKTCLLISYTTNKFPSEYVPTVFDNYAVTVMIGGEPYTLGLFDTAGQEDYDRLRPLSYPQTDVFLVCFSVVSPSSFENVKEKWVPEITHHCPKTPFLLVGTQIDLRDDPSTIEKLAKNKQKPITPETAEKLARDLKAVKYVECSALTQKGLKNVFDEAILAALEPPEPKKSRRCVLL

Regarding `O=C(COC(=O)/C=C/c1ccc(Cl)cc1)Nc1ccc2c(c1)OCCO2`, the outcome in assay [1], in assay [4] and in assay [6] was inactive. Further, in assay [2], the fluorescence, percent of control (lower = inhibition) was determined as 40.2%. In assay [3], this molecule yielded a GTP binding, percent of control of 59.5%. Further, the GTP binding signal, raw median fluorescence (lower = inhibition) (MCF (arbitrary fluorescence units)) in assay [5] is 162.

Turning to `N#Cc1ccc(OCc2ccc(C(=O)O)o2)cc1`, the outcome in assay [1], in assay [4] and in assay [6] was inactive. Also, in assay [2], the fluorescence, percent of control (lower = inhibition) came out at 63.6%. The molecule also came in with a GTP binding, percent of control in assay [3] of 87.2%. This molecule also registered a GTP binding signal, raw median fluorescence (lower = inhibition) (MCF (arbitrary fluorescence units)) in assay [5] of 37.7.

Take `CC(=O)N1C(=O)/C(=C2\SC(=S)N(NC(=O)c3ccc(O)cc3)C2=O)c2ccccc21`: the molecule was called inactive in assay [1], in assay [4] and in assay [6]. Also, the fluorescence, percent of control (lower = inhibition) in assay [2] came out at 31.6%. Further, the GTP binding, percent of control in assay [3] stood at 70.8%. This molecule came in with a GTP binding signal, raw median fluorescence (lower = inhibition) (MCF (arbitrary fluorescence units)) in assay [5] of 155.

With `CC(SC(=S)N(C)Cc1cccs1)C(=O)O` (centres undefined), the result in assay [1], in assay [4] and in assay [6] was inactive. Further, the fluorescence, percent of control (lower = inhibition) in assay [2] was 83.3%. Also, the GTP binding, percent of control in assay [3] came out at 79.5%. In assay [5], this molecule yielded a GTP binding signal, raw median fluorescence (lower = inhibition) (MCF (arbitrary fluorescence units)) of 312.

On to `CCOc1cc(/C=C2/NC(=O)NC2=O)cc([N+](=O)[O-])c1O`, for which the call in assay [1], in assay [4] and in assay [6] was inactive. In assay [2], the fluorescence, percent of control (lower = inhibition) was determined as 28.3%. The GTP binding, percent of control in assay [3] is 64.7%. Besides, the GTP binding signal, raw median fluorescence (lower = inhibition) (MCF (arbitrary fluorescence units)) in assay [5] worked out at 146.

On to `O=C(Cn1c(-c2cscn2)nc2ccccc21)Nc1cc(F)ccc1F`, for which the molecule was called inactive in assay [1], in assay [4] and in assay [6]. Besides, in assay [2], the fluorescence, percent of control (lower = inhibition) is 33.9%. In addition, the GTP binding, percent of control in assay [3] was determined as 75.9%. In addition, the GTP binding signal, raw median fluorescence (lower = inhibition) (MCF (arbitrary fluorescence units)) in assay [5] was 210.

Regarding `N#C/C(=C/c1ccc(N2CCCCCC2)o1)c1ccc(Cl)cc1`, the molecule was classed as inactive in assay [1], in assay [4] and in assay [6]. Moreover, the fluorescence, percent of control (lower = inhibition) in assay [2] turned out to be 127%. In assay [3], this molecule came in with a GTP binding, percent of control of 205%. This molecule also came in with a GTP binding signal, raw median fluorescence (lower = inhibition) (MCF (arbitrary fluorescence units)) in assay [5] of 210.

Take `O=C(O)c1ccccc1C(=O)OCc1ccccc1`: the result in assay [1], in assay [4] and in assay [6] was inactive. In addition, in assay [2], the fluorescence, percent of control (lower = inhibition) was determined as 105%. The GTP binding, percent of control in assay [3] stood at 365%. Further, the GTP binding signal, raw median fluorescence (lower = inhibition) (MCF (arbitrary fluorescence units)) in assay [5] amounted to 408.

For the molecule `COc1cccc(-c2cc(C(F)(F)F)c(C#N)c(=O)[nH]2)c1`, the result in assay [1], in assay [4] and in assay [6] was inactive. In assay [2], the fluorescence, percent of control (lower = inhibition) amounted to 30%. Also, the GTP binding, percent of control in assay [3] was 75.7%. In assay [5], this molecule showed a GTP binding signal, raw median fluorescence (lower = inhibition) (MCF (arbitrary fluorescence units)) of 230.

Turning to `O=C(O)CCCCCNS(=O)(=O)c1cccc2c1C(=O)c1ccccc1C2=O`, the call in assay [1], in assay [4] and in assay [6] was inactive. In addition, the fluorescence, percent of control (lower = inhibition) in assay [2] was 32.5%. Further, the GTP binding, percent of control in assay [3] turned out to be 45.9%. Further, in assay [5], the GTP binding signal, raw median fluorescence (lower = inhibition) (MCF (arbitrary fluorescence units)) turned out to be 0.

Consider `CC(C)CCNC(=O)CN(CCCN1CCOCC1)C(=O)Cn1nnc(-c2ccc(F)cc2)n1`, for which the call in assay [1], in assay [4] and in assay [6] was inactive. Also, in assay [2], the fluorescence, percent of control (lower = inhibition) was 98.9%. Also, in assay [3], the GTP binding, percent of control is 180%. Also, in assay [5], the GTP binding signal, raw median fluorescence (lower = inhibition) (MCF (arbitrary fluorescence units)) is 184.

For `O=C(CNC(=O)Cc1ccccc1)N=Nc1c(O)n(Cc2ccc3c(c2)OCO3)c2ccccc12`, the result in assay [1], in assay [4] and in assay [6] was inactive. In assay [2], the fluorescence, percent of control (lower = inhibition) was determined as 36.1%. Besides, the GTP binding, percent of control in assay [3] was 48.5%. Further, the GTP binding signal, raw median fluorescence (lower = inhibition) (MCF (arbitrary fluorescence units)) in assay [5] stood at 112.

In the case of `O=C(O)c1cccnc1Oc1ccc2c(c1)OCO2`, the molecule was called inactive in assay [1], in assay [4] and in assay [6]. In addition, the fluorescence, percent of control (lower = inhibition) in assay [2] was 76.8%. Besides, the GTP binding, percent of control in assay [3] was found to be 92%. This molecule also gave a GTP binding signal, raw median fluorescence (lower = inhibition) (MCF (arbitrary fluorescence units)) in assay [5] of 55.2.

On to `O=C(CCc1ccc(S(=O)(=O)NCCc2ccccc2)cc1)Nc1ccc2c(c1)OCO2`, for which the call in assay [1], in assay [4] and in assay [6] was inactive. Further, the fluorescence, percent of control (lower = inhibition) in assay [2] was 52.3%. This molecule returned a GTP binding, percent of control in assay [3] of 67.2%. Also, the GTP binding signal, raw median fluorescence (lower = inhibition) (MCF (arbitrary fluorescence units)) in assay [5] stood at 212.
